Results published in paper PMC7862700, “An all-to-all approach to the identification of sequence-specific readers for epigenetic DNA modifications on cytosine”.

Experiments:
Assay in all cases: DAPPL (digital affinity profiling via proximity ligation, sequencing); 10 mM Tris-HCl pH 7.5, 50 mM NaCl, 1 mM DTT, 4% glycerol, room temperature, 30 min; GST-TFs on glutathione beads, 16-mer random dsDNA library, 0.1% formaldehyde crosslink after washing; high values mean tight binding
Settings in all cases: protein: recombinant; tags: N-terminal GST; dsDNA, one strand shown
ERF = biological target: T1, ERF (Homo sapiens, UniProt P50548 1-548)
T1 sequence: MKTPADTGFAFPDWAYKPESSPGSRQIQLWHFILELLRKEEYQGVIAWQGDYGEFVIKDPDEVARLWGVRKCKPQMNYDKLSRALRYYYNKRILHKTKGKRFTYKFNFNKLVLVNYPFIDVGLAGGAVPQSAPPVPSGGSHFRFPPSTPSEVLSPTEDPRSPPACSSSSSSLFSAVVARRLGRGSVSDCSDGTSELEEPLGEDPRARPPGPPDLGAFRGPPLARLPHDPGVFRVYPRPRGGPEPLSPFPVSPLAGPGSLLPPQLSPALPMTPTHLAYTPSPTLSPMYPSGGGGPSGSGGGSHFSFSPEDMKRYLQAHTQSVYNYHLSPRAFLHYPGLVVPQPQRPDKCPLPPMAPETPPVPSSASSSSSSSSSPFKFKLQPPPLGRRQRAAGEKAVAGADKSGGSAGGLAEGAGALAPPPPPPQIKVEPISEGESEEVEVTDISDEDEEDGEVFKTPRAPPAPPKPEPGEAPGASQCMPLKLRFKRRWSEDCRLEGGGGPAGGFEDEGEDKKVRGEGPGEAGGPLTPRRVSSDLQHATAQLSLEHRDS
Outline: (§1)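 After expression in yeast as GST fusions, human transcription factors were bound to glutathione beads, DNA-barcoded and mixed with a tag-only sample. The pools were incubated with 200 nmole of a 16-mer random double-stranded DNA library in Tris/NaCl/DTT/glycerol buffer (30 min, room temperature), washed and crosslinked with 0.1% formaldehyde. Proximity ligation with BsaI/T4 ligase ran for 1 h at 37 °C, before PCR amplification and sequencing on an Illumina NextSeq500. Binding signal is a hexamer's read frequency for a factor divided by its frequency for the tag-only sample.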

ETV3L = biological target: T2, ETV3L (Homo sapiens, UniProt Q6ZN32 1-361)
T2 sequence: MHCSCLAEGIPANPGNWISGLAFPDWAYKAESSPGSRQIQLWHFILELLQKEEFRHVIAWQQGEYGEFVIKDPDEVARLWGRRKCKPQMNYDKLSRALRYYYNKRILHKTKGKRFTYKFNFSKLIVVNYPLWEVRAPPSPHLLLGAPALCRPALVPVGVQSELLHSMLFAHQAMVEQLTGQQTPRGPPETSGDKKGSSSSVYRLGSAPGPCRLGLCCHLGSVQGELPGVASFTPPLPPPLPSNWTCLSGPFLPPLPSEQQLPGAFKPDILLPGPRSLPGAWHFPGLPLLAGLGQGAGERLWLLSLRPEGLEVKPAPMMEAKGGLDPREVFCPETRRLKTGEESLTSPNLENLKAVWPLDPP
Outline: as §1

ETS2 = biological target: T3, ETS2 (Homo sapiens, UniProt P15036 1-469)
T3 sequence: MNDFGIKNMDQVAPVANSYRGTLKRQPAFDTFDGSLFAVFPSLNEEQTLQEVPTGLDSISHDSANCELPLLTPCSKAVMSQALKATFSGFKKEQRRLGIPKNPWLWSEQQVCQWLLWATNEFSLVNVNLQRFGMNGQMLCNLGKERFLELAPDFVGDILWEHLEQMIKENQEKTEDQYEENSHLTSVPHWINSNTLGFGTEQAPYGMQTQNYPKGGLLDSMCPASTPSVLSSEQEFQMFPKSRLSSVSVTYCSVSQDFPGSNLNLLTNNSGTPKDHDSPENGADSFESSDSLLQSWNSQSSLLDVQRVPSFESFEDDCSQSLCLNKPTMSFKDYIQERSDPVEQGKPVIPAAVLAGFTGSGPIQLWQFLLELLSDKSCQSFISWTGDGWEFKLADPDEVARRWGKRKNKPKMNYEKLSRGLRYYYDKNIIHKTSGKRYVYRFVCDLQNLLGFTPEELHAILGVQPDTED
Outline: as §1

SPDEF = biological target: T4, SPDEF (Homo sapiens, UniProt O95238 1-335)
T4 sequence: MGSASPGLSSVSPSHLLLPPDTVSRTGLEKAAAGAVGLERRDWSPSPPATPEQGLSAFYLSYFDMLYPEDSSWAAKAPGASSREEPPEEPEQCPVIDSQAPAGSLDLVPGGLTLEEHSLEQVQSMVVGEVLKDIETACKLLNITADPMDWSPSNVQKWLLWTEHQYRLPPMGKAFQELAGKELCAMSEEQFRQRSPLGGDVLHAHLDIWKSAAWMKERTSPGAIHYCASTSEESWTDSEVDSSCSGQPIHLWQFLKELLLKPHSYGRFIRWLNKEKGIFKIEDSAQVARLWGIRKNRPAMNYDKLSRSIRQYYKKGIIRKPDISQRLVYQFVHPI
Outline: as §1

ETV7 = biological target: T5, ETV7 (Homo sapiens, UniProt Q9Y603 1-341)
T5 sequence: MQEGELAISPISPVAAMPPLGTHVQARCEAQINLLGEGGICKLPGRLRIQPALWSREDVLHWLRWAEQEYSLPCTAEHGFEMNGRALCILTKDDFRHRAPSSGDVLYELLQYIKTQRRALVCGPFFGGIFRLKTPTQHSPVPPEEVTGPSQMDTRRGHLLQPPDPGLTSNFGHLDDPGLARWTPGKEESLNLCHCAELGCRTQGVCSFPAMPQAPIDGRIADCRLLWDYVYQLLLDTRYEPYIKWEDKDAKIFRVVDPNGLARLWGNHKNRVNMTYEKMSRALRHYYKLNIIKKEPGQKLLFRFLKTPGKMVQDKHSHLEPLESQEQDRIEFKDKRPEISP
Outline: as §1

ELF5 = biological target: T6, ELF5 (Homo sapiens, UniProt Q9UKW6-2 1-255)
T6 sequence: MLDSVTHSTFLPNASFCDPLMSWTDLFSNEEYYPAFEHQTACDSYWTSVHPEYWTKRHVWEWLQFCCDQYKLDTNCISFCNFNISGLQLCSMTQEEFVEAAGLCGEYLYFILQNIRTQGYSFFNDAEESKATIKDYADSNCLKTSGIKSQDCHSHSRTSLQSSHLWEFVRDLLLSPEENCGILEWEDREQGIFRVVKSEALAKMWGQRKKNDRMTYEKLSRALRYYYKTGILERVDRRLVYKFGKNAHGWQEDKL
Outline: as §1

ETV3 = biological target: T7, ETV3 (Homo sapiens, UniProt P41162-2 1-143)
T7 sequence: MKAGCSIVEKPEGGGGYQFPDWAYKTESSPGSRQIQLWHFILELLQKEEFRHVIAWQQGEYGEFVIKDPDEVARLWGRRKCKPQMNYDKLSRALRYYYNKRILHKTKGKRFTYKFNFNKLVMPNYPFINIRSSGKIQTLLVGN
Outline: as §1

ETV6 = ETV6 (Homo sapiens, UniProt P41212 1-452)
Sequence of ETV6 (P41212 whole entry): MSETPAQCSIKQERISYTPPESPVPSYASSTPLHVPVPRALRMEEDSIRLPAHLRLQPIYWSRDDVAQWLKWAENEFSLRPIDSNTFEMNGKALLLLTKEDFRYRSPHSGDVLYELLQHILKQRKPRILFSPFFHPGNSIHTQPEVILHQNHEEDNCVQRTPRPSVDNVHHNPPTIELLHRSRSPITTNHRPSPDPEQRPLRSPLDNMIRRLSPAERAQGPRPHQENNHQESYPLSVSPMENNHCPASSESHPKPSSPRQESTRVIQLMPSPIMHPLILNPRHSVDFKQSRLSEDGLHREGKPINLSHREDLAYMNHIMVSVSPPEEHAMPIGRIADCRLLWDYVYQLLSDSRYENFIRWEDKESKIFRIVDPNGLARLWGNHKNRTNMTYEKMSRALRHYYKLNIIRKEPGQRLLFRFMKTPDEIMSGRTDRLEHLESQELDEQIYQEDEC
Outline: as §1

Sequence | binding signal (ERF) | binding signal (ETV3L) | binding signal (ETS2) | binding signal (SPDEF) | binding signal (ETV7) | binding signal (ELF5) | binding signal (ETV3) | binding signal (ETV6)
TAGCCC | 1.18 fold enrichment (6-mer frequency, TF over GST control) | 1.11 fold enrichment (6-mer frequency, TF over GST control) | 1.14 fold enrichment (6-mer frequency, TF over GST control) | 1.3 fold enrichment (6-mer frequency, TF over GST control) | 1.05 fold enrichment (6-mer frequency, TF over GST control) | 1.07 fold enrichment (6-mer frequency, TF over GST control) | 1.24 fold enrichment (6-mer frequency, TF over GST control) | 1.04 fold enrichment (6-mer frequency, TF over GST control)
TCGCCC | 1.32 fold enrichment (6-mer frequency, TF over GST control) | 1.34 fold enrichment (6-mer frequency, TF over GST control) | 1.23 fold enrichment (6-mer frequency, TF over GST control) | 1.25 fold enrichment (6-mer frequency, TF over GST control) | 1.27 fold enrichment (6-mer frequency, TF over GST control) | 1.14 fold enrichment (6-mer frequency, TF over GST control) | 1.21 fold enrichment (6-mer frequency, TF over GST control) | 1.23 fold enrichment (6-mer frequency, TF over GST control)
TGGCTC | 1.31 fold enrichment (6-mer frequency, TF over GST control) | 1.5 fold enrichment (6-mer frequency, TF over GST control) | 1.23 fold enrichment (6-mer frequency, TF over GST control) | 1.32 fold enrichment (6-mer frequency, TF over GST control) | 1.22 fold enrichment (6-mer frequency, TF over GST control) | 1.21 fold enrichment (6-mer frequency, TF over GST control) | 1.44 fold enrichment (6-mer frequency, TF over GST control) | 1.36 fold enrichment (6-mer frequency, TF over GST control)
TCCAAT | 1.13 fold enrichment (6-mer frequency, TF over GST control) | 1.22 fold enrichment (6-mer frequency, TF over GST control) | 1.2 fold enrichment (6-mer frequency, TF over GST control) | 1.2 fold enrichment (6-mer frequency, TF over GST control) | 1.33 fold enrichment (6-mer frequency, TF over GST control) | 1.15 fold enrichment (6-mer frequency, TF over GST control) | 1.2 fold enrichment (6-mer frequency, TF over GST control) | 1.22 fold enrichment (6-mer frequency, TF over GST control)
CTCCAA | 1.32 fold enrichment (6-mer frequency, TF over GST control) | 1.28 fold enrichment (6-mer frequency, TF over GST control) | 1.32 fold enrichment (6-mer frequency, TF over GST control) | 1.33 fold enrichment (6-mer frequency, TF over GST control) | 1.52 fold enrichment (6-mer frequency, TF over GST control) | 1.23 fold enrichment (6-mer frequency, TF over GST control) | 1.23 fold enrichment (6-mer frequency, TF over GST control) | 1.28 fold enrichment (6-mer frequency, TF over GST control)
CCTCGA | 1.28 fold enrichment (6-mer frequency, TF over GST control) | 1.35 fold enrichment (6-mer frequency, TF over GST control) | 1.21 fold enrichment (6-mer frequency, TF over GST control) | 1.23 fold enrichment (6-mer frequency, TF over GST control) | 1.42 fold enrichment (6-mer frequency, TF over GST control) | 1.34 fold enrichment (6-mer frequency, TF over GST control) | 1.26 fold enrichment (6-mer frequency, TF over GST control) | 1.29 fold enrichment (6-mer frequency, TF over GST control)
TACGCG | 1.13 fold enrichment (6-mer frequency, TF over GST control) | 1.13 fold enrichment (6-mer frequency, TF over GST control) | 1.14 fold enrichment (6-mer frequency, TF over GST control) | 1.23 fold enrichment (6-mer frequency, TF over GST control) | 1.02 fold enrichment (6-mer frequency, TF over GST control) | 1.09 fold enrichment (6-mer frequency, TF over GST control) | 1.16 fold enrichment (6-mer frequency, TF over GST control) | 1.15 fold enrichment (6-mer frequency, TF over GST control)
ATAGAA | 1.1 fold enrichment (6-mer frequency, TF over GST control) | 1.1 fold enrichment (6-mer frequency, TF over GST control) | 1.07 fold enrichment (6-mer frequency, TF over GST control) | 1.02 fold enrichment (6-mer frequency, TF over GST control) | 1.16 fold enrichment (6-mer frequency, TF over GST control) | 1.04 fold enrichment (6-mer frequency, TF over GST control) | 1.1 fold enrichment (6-mer frequency, TF over GST control) | 1.13 fold enrichment (6-mer frequency, TF over GST control)
